Assay results as given in PubChem BioAssay AID1347428 (National Center for Advancing Translational Sciences (NCATS), 2020).
Screen size: about 91,000 compounds; about 290 (0.32%) were called active. Roughly 7% stayed inconclusive and do not appear here. This is one part of a sample in which actives are shown more often than they occur. Values without a mark were called inactive. Calls follow the shape of the dose curve; as a rule, active = well fitted inhibition curve with a large enough effect; inconclusive = small, poorly fitted or top-dose-only effect; inactive = no such curve, though single readings can be large or run the other way.

Each compound was assayed against Single-stranded DNA cytosine deaminase (Homo sapiens) (UniProt Q9GZX7) (assay: Primary qHTS assay for inhibitors of Activation Induced Cytidine Deaminase (AID): AID signal). Conditions: AID deamination FRET fluorescence, UDG-coupled, 4 h; series mostly up to 115 µM; activity change, negative = inhibition: at the top concentration.
Sequence of Single-stranded DNA cytosine deaminase (Homo sapiens) (Q9GZX7 whole entry, looked up): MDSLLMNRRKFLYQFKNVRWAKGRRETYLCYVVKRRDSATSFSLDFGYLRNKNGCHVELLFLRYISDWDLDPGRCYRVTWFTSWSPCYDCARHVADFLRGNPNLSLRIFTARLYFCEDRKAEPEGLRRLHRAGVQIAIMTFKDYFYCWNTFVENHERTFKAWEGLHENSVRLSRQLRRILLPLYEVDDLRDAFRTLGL
Source text: Assay Provider (PI) Patricia Gearhart Ph.D.
National Institute on Aging
National Institute of Health (NIH), Bethesda, MD
Assay Provider (PI) Rahul Kohli Ph.D.
Perelman School of Medicine
University of Pennsylvania, Philadelphia, PA
Activation-Induced Deaminase (AID) is a cytosine deaminase which converts cytosine into uracil within stretches of ssDNA. The presence of uracil in DNA initiates a cascade of mutagenic DNA repair to introduce point mutations and DNA double strand breaks. Specific targeting of AID to the immunoglobulin heavy chain loci (Igh) promotes mutagenesis in the antibody variable region for somatic hypermutation (SHM) or switch regions leading to class switch recombination (CSR). However, AID also plays a role in accumulating unnecessary mutations across the genome. Mis-targeting of AID results in the initiation of tumor development and leads to greater drug resistance among cancer cells when continually expressed. To identify an AID inhibitor, a small molecule library will be screened in collaboration with NCATS core facility at NIH. To confirm biological function, inhibitors will be examined in an in vitro murine B-cell activation assay and subsequent secondary validation screens. Top molecules will be further screened to identify inhibitory efficacy against a wild type primary splenocytes assay. Using these approaches, we hope to identify a small molecule with great efficacy and low toxicity for use as a molecular probe to further characterize AID's intricacies, or even as a therapeutic.
A FRET based analysis of cytosine deamination, was developed to identify potential inhibitors of AID catalytic activity. This screen has two signal output, Read 1 evaluates the AID inhibition response. The second readout (Read 2) evaluates UDG response and is uses as a counterscreen to exclude false positive inhibitors. Inhibition in AID and inactivity in the UDG signal is the desired outcome for this assay.
SEQUENCE No. (e.g., 1, 2, 3, etc.); […] (e.g., Cells, Incubation, Reagent, etc.); VALUE; DESCRIPTION
1a; Reagent; 3 uL; [4/3x] 1 uM AID/2.67 U/mL UDG
1b; Reagent; 3 uL; 2 U/mL UDG
1c; Reagent; 3 uL; 1 uM AID
2a; Compound; 46 nL; Follow-up plates (0.64 uM - 10 mM)
2b; Control; 46 nL; ATA ([…] - 10 mM)
3; Time; 10 min; incubation at room temperature
5; Time; 4 hr; incubation at room temperature
6; Reagent; 4 uL; [2x] 250 mM NaOH
7; Time; 15 sec; centrifuge at 1000 rpm
8; Time; 30 min; incubation at room temperature
9a; Detection; fluorescence (Read 1: AID); EnVision (PerkinElmer) plate reader, 540 excitation and 590 emission filters
9b; Detection; fluorescence (Read 2: UDG); EnVision (PerkinElmer) plate reader, 560 excitation and 665 emission filters
NOTES (numbers refer to sequence above)
1a; Reagents were dispensed in a medium-binding black solid-bottom Greiner plates (789176F) using a BioRptr liquid dispenser. Dispense 3 uL of [4/3x] 1 uM AID (provided by Kohli lab) and [4/3x] 2 U/mL UDG (NEB M0280L) into columns 1, 2, 5 to 48.
1b; Dispense 3 uL of [4/3x] 2 U/mL UDG into column 3.
1c; Dispense 3 uL of [4/3x] 1 uM AID into column 4.
2a; Compound (7-points [uM] (0.64; 3.2; 16; 80; 400; 2,000; 10,000; 20,000) double pin-transferred (Dip Factor = 2) using the Kalypsys (Wako USA) pintool equipped with a 1536 pinhead for a final concentration range of 7.32 nM - 114 uM.
2b; 10 mM Aurintricarboxylic Acid (Sigma A1895) (ATA, 8-point, n = 2, 1:2.5 dilution in column 2) double pin-transferred (Dip Factor = 2) using the Kalypsys (Wako USA) pintool equipped with a 1536 pinhead for a [final] range of 186 nM - 114 uM.
3; Room temperature incubation.
4; Dispense 1 uL of substrate mixture from the Kohli lab [4x] […] DJC20 and [4x] 250 nM DJC23 into columns 1 to 48 .
5; Room temperature incubation.
6; Dispense 4 uL of substrate mixture [2x] 250 mM NaOH into columns 1 to 48.
7; Centrifugation step to remove bubbles.
8; Room temperature incubation
9a; Fluorescence signal (column label AID) was read using the EnVision plate reader. […]
% is scaled to controls: 0 for no effect and ±100 for the full control effect; potency is read from the fitted curve at half-maximal effect.
Also: nearly all actives have a fitted effect of over 25% in size.

SMILES	activity change, negative = inhibition [%]	Potency
COc1cc(C2SCCS2)ccc1OC(=O)c1ccc2c(c1)NC(=O)CS2	-4.16	
COc1ccc(-c2cc(COC(=O)Cc3cccc(F)c3)on2)cc1	3.81	
CC1CCc2cc(F)ccc2N1C(=O)C1(C)CC1(Br)Br (configuration not stated)	-6.2	
O=C(OCC(=O)C12CC3CC(CC(C3)C1)C2)c1ccccc1Cl	-5.72	
Cc1c(Cl)cccc1NC(=O)C1CCCN(c2ncnc3onc(C)c23)C1 (configuration not stated)	1.15	
O=C(O)CC(NC(=O)Cc1cccc(F)c1)c1ccc(F)cc1 (configuration not stated)	-2.56	
COc1cc(C(=O)NC2CCOC2=O)cc(OC)c1OC (configuration not stated)	-0.451	
CCCCn1c(N2CCN(CCc3ccccc3)CC2)nc2c1c(=O)[nH]c(=O)n2C	-4.37	
COC(=O)C(C)(NC(=O)CCC(=O)c1ccccc1)c1ccccc1 (configuration not stated)	-8.13	
Cc1ccccc1C(C)NC(=O)c1cc(-c2ccccc2)n[nH]1 (configuration not stated)	-6.39	
CCn1c(SC(C)c2nnc(-c3ccccc3)o2)nc2ccccc2c1=O (configuration not stated)	-21	
COc1ccccc1CN1CCC(CNC(=O)c2cnn(-c3ccccc3Cl)c2C2CCN(C(=O)OC(C)(C)C)CC2)CC1		44.7 µM (active)
COc1ccc(C2Nc3ccccc3C(=O)N2c2ccc(C)cc2)cc1CN1CCOCC1 (configuration not stated)	0.31	
CCN(CC)C(=S)SC(C(N)=O)c1ccccc1 (configuration not stated)	-2.39	
CC(=O)N1CCC(C(=O)Nc2ccc(Br)cc2)CC1	-1.32	
Cc1cn[nH]c1C#N	4.84	
Cc1cccc2c(=O)c(-c3ccccc3)c(NC(=O)c3ccc([N+](=O)[O-])cc3)oc12	-3.76	
CC(C)c1ccc(Cn2c(COc3ccccc3)nc3ccccc32)cc1	-27.4	
O=C(COC(=O)CC12CC3CC(CC(C3)C1)C2)Nc1ccc([N+](=O)[O-])cc1C(F)(F)F	-2.15	
O=C(/C=C/c1ccc(OCc2ccccc2)cc1)c1cccnc1	-9.09	
Cc1cc(O)c2c(C)c(CC(=O)Nc3nc4ccccc4[nH]3)c(=O)oc2c1	1.17	
CCCCc1c(C)nc2c(Cl)cccc2c1Cl	-2.47	
Cc1nn(CC(=O)N(CC2CCOC2)C2CC2)c(=O)c2ccccc12 (configuration not stated)	1.88	
O=S1(=O)C=CC(N(Cc2ccccc2)Cc2ccccc2F)C1 (configuration not stated)	-15.4	
COc1ccc(OC)c(CNC(=O)c2scnc2C)c1	10.7	
Cc1nc2nc(SCC(=O)c3ccccc3)[nH]c2cc1Br	-8.97	

SMILES	activity change, negative = inhibition [%]	Potency
Cc1ccc2[nH]c(=S)nc(-c3ccccc3)c2c1	-5.12	
COc1cccc(N=C2NN=C(c3ccc4c(c3)CC(C)N4S(C)(=O)=O)CS2)c1 (configuration not stated)	21.3	
c1ccc2cc(OCCSc3ccc4ccccc4n3)ccc2c1	-1.21	
O=C(NCCc1ccccc1)c1[nH]c2ccccc2c1Cl	4.63	
N#Cc1ncn(CCC(=O)Nc2ccc(F)c(F)c2)n1		14.1 µM (active)
O=C1SCCC1NC(=O)C(Sc1ccccc1)c1ccccc1 (configuration not stated)	-6.8	
Cc1sc(NC(=O)Cc2ccccc2)c(C#N)c1C	8.65	
CCc1ccc(CCC(=O)NC)cc1	-3.77	
COC(=O)COc1cccc(C(=O)Nc2ccc(-c3nc4ccccc4o3)cc2)c1	2.24	
O=C(O)Cn1cccc(C(F)(F)F)c1=O	-5.47	
COc1ccc(Cn2cc(C(=O)c3ccc(C)cc3)c(=O)c3cc(OC)c(OC)cc32)cc1		44.7 µM (active)
C=CCNCc1ccc(CC)cc1	-3.27	
COc1ccc(OC)c(-n2cnc3c2NC(=O)CC3c2ccsc2)c1 (configuration not stated)	24.8	
CCCn1c2ccccc2c2cnn(CC(=O)NCCCOC(C)C)c(=O)c21	7.63	
Cc1cc(-c2ccccc2)c(-c2nc3ccccc3s2)[nH]1	67.1	
Cc1ccc(S(=O)(=O)NC(C)c2cccs2)cc1 (configuration not stated)	2.96	
Cc1cccc(NC(=O)CSc2nnc(CNC(=O)c3cccc(C)c3)n2-c2ccccc2)c1	-8.63	
CC(=O)c1ccc(NC(=O)NCCCN(C)CC(F)(F)F)cc1	7.31	
O=C(Nc1ccc(Br)cc1)C(c1ccccc1)C1CCCC1 (configuration not stated)	1.06	
Cc1cc(C)c(NC(=O)C(C)Oc2ccc(C#N)cc2)c(C)c1 (configuration not stated)	-8.62	
O=C(NCc1ccc(F)cc1)NC1CC1	10.1	
O=C(O)c1ccc(-c2ccccc2)cc1C(=O)O	4.53	
N#Cc1c(SCC(=O)N2CCCC2)nc(N2CCOCC2)c2c1CCCC2	-14.6	
CCN(C)Cc1cccc(CNC(=O)NC2CC2)c1	-3.88	
CCOc1ccc(C(=O)Nc2cc(C(F)(F)F)ccc2Cl)cc1Cl	3.9	
O=C(NC(c1ccccc1)c1ccccn1)c1cc[n+]([O-])cc1 (configuration not stated)	5.75	
